# Assay outcomes: PubChem BioAssay, National Center for Advancing Translational Sciences (NCATS)
# Pf Dd2 inh = inhibitors of Plasmodium falciparum Dd2 growth; Potency, µM (highest dose often 28.9 µM), inactives show at the top dose activity, negative = inhibition, hits mostly inhibitors; P. falciparum Dd2 growth, SYBR Green, 72 h; AID 1347417; hit rate 4.3% among 120,000; active = well fitted inhibition curve with a large enough effect;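 also: plate controls were DMSO vehicle for no effect and reference drug for full effect; nearly all actives have a fitted effect of over 65% in size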
#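 Readout: SYBR Green fluorescence, 485 nm excitation, 535 nm emission, after ~16 h lysis at 37C. Before that, Dd2-infected red cells (2.5% hematocrit) grew 72 h with compound, 29 uM top final concentration.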
# Starred values were filed as active, the others as inactive; i = inactive; [ ] = dose if it differs, or a comment. This excerpt belongs to a sample that is enriched for hits. Potency is read from the fitted curve at half-maximal effect.
SMILES,Pf Dd2 inh
COc1ccc(OC)c(CNC(=O)c2cc3c(Cl)nc4ccccc4c3s2)c1,50%
CCOc1ccc(S(=O)(=O)c2cn(C)c3ccccc3c2=O)cc1,0%
CCc1cccc(-n2c(=O)c3cccnc3n2CC(=O)NCc2ccc(C)cc2)c1,1.1µM*
CCOC(=O)C1(Cc2ccc(F)cc2)CCCN(C(=O)c2ccco2)C1 (stereo not drawn),i
CCN(CC)CCCNC(=O)c1ccc2c(c1)sc1nc(-c3ccc(C)cc3)cn12,1.3µM*
O=C1COCCN1C1CCN(Cc2ccsc2)CC1,15%[44.1 µM]
COC[C@@H]1[C@H](C(=O)Nc2ccc(F)cc2F)CCC(=O)N1C,1%
CCCCN1CCC(CNC(=O)c2cccc(C3CCNC3)c2)CC1 (stereo not drawn),-9%
C[S+](=O)([O-])CCn1ncc2cc(OCc3cccc(-c4cncnc4)c3)ccc21,i
O=C(OCc1ccccc1)N1CCC2(CC1)C(=O)NN=C2c1ccccn1,i
COc1ccc(NC(=O)c2c(C)oc3ccn(Cc4cccc(F)c4)c(=O)c23)cc1F,-17%
COc1ccc(CNC(=O)C2CCN(Cc3nc(-c4ccc(Cl)cc4)oc3C)CC2)cc1,24%
CCOc1ccc(C(=O)N2CCC[C@H]2c2nc(-c3ccc(OC)cc3)no2)cc1OCC,i
CN(C)c1ccc(CNC(=O)C2CCN(c3nc4ccccc4[nH]3)CC2)cc1,29%
CCn1cc(C(=O)N2CCN(c3ccccc3F)CC2)c(=O)c2cc(S(=O)(=O)N(C)C)ccc21,39%
CCn1c(=O)n(CC)c2cc(N3CCCCC3)c(NC(=O)Nc3ccccc3C(F)(F)F)cc21,10µM*
COc1ccc(C(=O)NCc2ccnc3[nH]ccc23)cc1,-8%[44.1 µM]
CCC1CN(C(=O)N2CCC(C(=O)NCCN(CC)CC)CC2)c2cc(C)ccc2O1 (stereo not drawn),i
CCOC(=O)N1CCc2c(sc3c2c(=O)n(Cc2ccccc2)c(=O)n3CC(=O)Nc2cccc(CC)c2)C1,7.1µM*
COc1cccc(CNc2ncnc3c2CN(C2CCCNCC2)C(=O)CN3C)c1 (stereo not drawn),-10%
CN(C)c1ccc(CN2CCn3c(nnc3-c3ccc(Cl)cc3)C2)cc1,-20%
CC(C)(C)CC(=O)N[C@H]1C[C@H]2C(=O)Nc3cc(Cl)ccc3C(=O)N2C1,3%[44.1 µM]
CN(C)C(=O)c1n[nH]c2c1CN(C(=O)c1ccccc1C(F)(F)F)CC2,-4%
COC(=O)c1ccc2c(c1)nc1n2[C@@H](CNCc2ccc(S(C)(=O)=O)cc2)COC1,-20%[44.1 µM]
OC1(CN2CCN(Cc3cccc(Cl)c3)CC2)CCCNC1 (stereo not drawn),-25%
SMILES,Pf Dd2 inh
O=C(CCC1CCN(S(=O)(=O)c2ccccc2F)CC1)NCc1ccncc1,5%
CCCOC(=O)N1CCCC(C(=O)Nc2ccccc2-c2ccc(OC)cc2)C1 (stereo not drawn),-21%
C=CCOC(=O)C1=C(C)N(Cc2cccc(Cl)c2)C(=O)CC1c1ccccc1Cl (stereo not drawn),-24%
CCCn1c(C)cnc1C1CCN(S(=O)(=O)c2cc(OC)ccc2OC)C1 (stereo not drawn),3.5µM*
COc1ccc(C(=O)N2CCCC(c3nc(-c4cccnc4)no3)CCNC(=O)CC2)cc1 (stereo not drawn),-27%
COc1ccccc1OCC(=O)NCC1CCCN(Cc2ccc(C)c(C)c2)C1 (stereo not drawn),-7%
CC(C)c1ccc(N2C(=O)CSC23C(=O)N(Cc2ccccc2)c2ccccc23)cc1 (stereo not drawn),i
CC(C)NC(=O)N[C@H]1C[C@H]2C(=O)NC[C@@H](CCC(=O)N3CCCCC3)N2C1,8%[44.1 µM]
COc1ccc(CNC(=O)c2nc3nc(-c4ccccc4)c(Cl)cc3n2C)cc1OC,9%[44.1 µM]
O=C(Cc1ccccc1)N1CCNc2cnc(Nc3ccccc3)nc2C1,-20%[44.1 µM]
COc1ccc(-n2nc(C(=O)N3CCN(c4ccc(F)cc4)CC3)c3c4ccccc4n(C)c3c2=O)cc1,27%
COc1cccc(C2=CC(c3cc(Br)ccc3F)n3nnnc3N2)c1 (stereo not drawn),-5%
CCOC(=O)c1c(C)oc2nc(C)nc(N3CCN(c4cccc(C(F)(F)F)c4)CC3)c12,10µM*
CCCCN1C(=O)c2ccccc2C(C(=O)NCc2cccnc2)C12CCCCC2 (stereo not drawn),-19%
CCN(CC)Cc1nc(C2(O)CCN(C3CCCC3)CC2)cs1,i
COc1ccc(C(=O)N[C@@H]2CN(c3ncccn3)C[C@H]2CN(C)C)cc1F,6%
COc1ccc(-c2ccc3c(c2)C(=O)N2CCN(C(=O)C4CCNCC4)C[C@@H]2C(=O)N3)c(OC)c1,-16%
COCCN(CCOC)CC[C@@H]1CC[C@H](O)[C@@H](C(=O)N2CCOCC2)O1,4%[44.1 µM]
Cc1ccc(C)c(NS(=O)(=O)c2ccc3c(c2)n(C)c(=O)n3C)c1,15%
COC(=O)[C@@H]1Cc2ncn(C(C)C)c2CN1S(=O)(=O)c1cccc2cccnc12,-21%[44.1 µM]
COc1ccc2c(c1)-c1nc(NC(=O)c3cccc(Br)c3)sc1CC2,10µM*
CC(C)Oc1cccc(-c2n[nH]c3c2CC(=O)N(CCOc2ccccc2)C3)c1,8.9µM*
CCn1cc(-c2ccncc2)cc1C(=O)NCc1ccc(SC)cc1,i
CCOc1ccccc1NC(=O)Cn1c(N2CCCCC2)nc(C)c(C)c1=O,-18%
COc1ccc(-n2ncc3c(N4CCN(c5cccc(C)c5)C(C)C4)ncnc32)cc1 (stereo not drawn),5.6µM*
SMILES,Pf Dd2 inh
O=C(NCCc1ccccc1)c1ccc(CSc2nc3ccncc3n2Cc2ccccc2)cc1,8.9µM*
Cc1ccsc1CN1CCc2nc(N(C)C)[nH]c(=O)c2CC1,-27%[5.79 µM]
O=C(C1COc2ccccc2O1)N(Cc1cccnc1)c1nc2c(Cl)cccc2s1 (stereo not drawn),i
Cc1cccc(N2CCN(c3nc4ccccc4c4nc(-c5cccnc5)nn34)CC2)c1C,14%
O=C(Nc1ccccc1)C1=NO[C@@H]2CN(Cc3ccc4[nH]ccc4c3)C[C@H]12,-2%[44.1 µM]
CC1(C)[C@H]2CC[C@@H](CNC(=O)c3ccc(F)cc3)[C@@H]1C2,11µM*
O=C1NCCCCCCN(C(=O)c2cnccn2)[C@H]2C[C@H](c3nc(-c4cccnc4)no3)C[C@@H]12,-23%
Cn1nc(-c2ccc(C(=O)Nc3cccc(C(F)(F)F)c3)cc2)c2ccccc2c1=O,3%
O=C(O)CCCC(=O)N1Cc2ccccc2CC2(CCCN(Cc3ccccc3)C2)C1 (stereo not drawn),-2%
COc1ccc(CN2CCC3(CC2)CC(O)CCO3)cc1OC (stereo not drawn),2%
CCc1ccc(-c2cn3c(n2)sc2cc(C(=O)NC4CCCCCC4)ccc23)cc1,8%
COCCOc1cc(=O)n2c(c1C(=O)NCc1ccccc1OC)CCOCC2,-19%
CCc1ccccc1CN1CCCC12Cc1ccccc1CNC2=O (stereo not drawn),8.9µM*
CCc1ncc(C(=O)N(C)C2CCN(Cc3ccccc3)C2)cn1 (stereo not drawn),10%
Cc1ccsc1CN1CCC2(CC1)CC(CC(=O)NCc1ccncc1)CCO2 (stereo not drawn),i
O=C(Nc1ccccc1)N[C@H]1[C@H](O)[C@@H](N2CCC(Cc3ccccc3)CC2)[C@@H]2OC[C@H]1O2,-5%
CCC1CCCCN1CCCNC(=O)c1ccc2c(c1)N(Cc1cccc(C)c1)C(=O)c1ccccc1S2(=O)=O (stereo not drawn),4µM*
N#Cc1ccccc1CN1CCNc2nc(CNCc3ccc4c(c3)OCO4)n(Cc3ccccc3)c2C1=O,6.3µM*
